From the supplement of paper PMC11732987, “Enantioselective OTUD7B fragment discovery through chemoproteomics screening and high-throughput optimisation” (Communications Chemistry, 2025)

Legend:
Test in all cases: log2 ratio of Biotin-Ahx-Ub-VS probe labelling (fragment/DMSO); higher = less target engagement (more negative = stronger competition), active = hit call of the paper (q ≤ 0.05, log2 ratio ≤ -1)
Conditions in all cases: compound concentration: 200 uM; treatment time: 3 h
ALG13 = biological target: T1, ALG13 (UniProt Q9NP73)
T1 sequence (whole entry): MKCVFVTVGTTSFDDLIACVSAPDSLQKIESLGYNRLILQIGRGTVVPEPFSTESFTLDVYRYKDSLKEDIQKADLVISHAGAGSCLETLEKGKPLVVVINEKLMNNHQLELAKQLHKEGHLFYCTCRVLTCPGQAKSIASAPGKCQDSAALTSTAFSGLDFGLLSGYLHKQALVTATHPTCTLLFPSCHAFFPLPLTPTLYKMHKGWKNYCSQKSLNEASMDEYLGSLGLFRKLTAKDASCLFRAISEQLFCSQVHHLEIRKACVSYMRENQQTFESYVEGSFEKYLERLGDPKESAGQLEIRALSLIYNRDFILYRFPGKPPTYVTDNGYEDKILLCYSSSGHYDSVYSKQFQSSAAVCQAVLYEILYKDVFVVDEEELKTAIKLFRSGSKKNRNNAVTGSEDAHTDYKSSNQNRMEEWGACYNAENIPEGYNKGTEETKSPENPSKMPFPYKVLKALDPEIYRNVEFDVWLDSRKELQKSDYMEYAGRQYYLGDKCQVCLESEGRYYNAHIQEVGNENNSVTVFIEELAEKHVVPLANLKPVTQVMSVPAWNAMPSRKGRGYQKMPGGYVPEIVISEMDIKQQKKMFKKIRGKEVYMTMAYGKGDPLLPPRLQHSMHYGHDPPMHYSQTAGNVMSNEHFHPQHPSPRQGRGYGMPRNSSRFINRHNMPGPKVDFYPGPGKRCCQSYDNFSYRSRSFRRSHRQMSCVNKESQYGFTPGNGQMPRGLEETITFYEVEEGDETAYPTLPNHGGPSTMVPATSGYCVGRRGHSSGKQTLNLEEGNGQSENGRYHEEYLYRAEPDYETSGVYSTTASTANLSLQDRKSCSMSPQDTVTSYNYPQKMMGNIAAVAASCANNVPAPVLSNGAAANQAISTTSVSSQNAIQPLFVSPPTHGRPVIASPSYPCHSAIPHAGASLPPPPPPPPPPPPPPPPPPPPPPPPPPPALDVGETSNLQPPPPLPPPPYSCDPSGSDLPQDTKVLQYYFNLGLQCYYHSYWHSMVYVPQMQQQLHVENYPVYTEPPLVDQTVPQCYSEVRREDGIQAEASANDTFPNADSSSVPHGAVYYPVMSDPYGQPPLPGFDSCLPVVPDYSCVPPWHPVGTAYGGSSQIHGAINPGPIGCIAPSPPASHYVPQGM
Method in brief: (§1)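 Fragment (200 µM) or vehicle was incubated for 3 h with triplicate HEK293T lysate samples of 495 µg, which were then treated with Biotin-Ahx-Ub-VS at 0.5 µM final for 1 h. Labelled DUBs were enriched on NeutrAvidin, digested with LysC and trypsin, and analysed by diaPASEF LC-MS/MS. Values are average log2 fragment/vehicle ratios from an unpaired t-test on global-median-normalised Spectronaut label-free quantities, using proteins with ≥2 unique peptides.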

ATXN3 = ATXN3 (UniProt P54252)
Method in brief: as §1

BAP1 = biological target: T2, BAP1 (UniProt Q92560)
T2 sequence (whole entry): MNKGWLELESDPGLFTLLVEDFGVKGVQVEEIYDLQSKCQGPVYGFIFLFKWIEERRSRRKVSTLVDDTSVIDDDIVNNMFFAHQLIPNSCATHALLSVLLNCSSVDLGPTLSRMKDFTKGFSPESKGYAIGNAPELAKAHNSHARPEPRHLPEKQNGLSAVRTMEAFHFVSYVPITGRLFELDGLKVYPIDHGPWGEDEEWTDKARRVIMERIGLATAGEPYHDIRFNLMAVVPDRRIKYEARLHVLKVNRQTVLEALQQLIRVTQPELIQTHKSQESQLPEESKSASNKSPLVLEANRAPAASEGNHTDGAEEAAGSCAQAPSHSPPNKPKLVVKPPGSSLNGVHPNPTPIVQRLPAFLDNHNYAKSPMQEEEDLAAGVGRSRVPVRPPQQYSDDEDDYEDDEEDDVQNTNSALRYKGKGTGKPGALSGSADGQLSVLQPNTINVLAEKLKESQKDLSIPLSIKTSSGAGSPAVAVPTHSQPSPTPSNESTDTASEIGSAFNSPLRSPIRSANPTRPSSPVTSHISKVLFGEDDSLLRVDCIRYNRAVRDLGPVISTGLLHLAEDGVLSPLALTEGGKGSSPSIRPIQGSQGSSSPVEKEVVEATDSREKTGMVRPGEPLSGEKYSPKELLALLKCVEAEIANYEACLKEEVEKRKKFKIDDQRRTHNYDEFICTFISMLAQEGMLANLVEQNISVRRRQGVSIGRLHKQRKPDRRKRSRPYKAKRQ
Method in brief: as §1

EIF3F = EIF3F (UniProt O00303)
Method in brief: as §1

EIF3H = EIF3H (UniProt O15372)
Method in brief: as §1

FAM105A = biological target: T3, FAM105A (UniProt Q9NUU6)
T3 sequence (whole entry): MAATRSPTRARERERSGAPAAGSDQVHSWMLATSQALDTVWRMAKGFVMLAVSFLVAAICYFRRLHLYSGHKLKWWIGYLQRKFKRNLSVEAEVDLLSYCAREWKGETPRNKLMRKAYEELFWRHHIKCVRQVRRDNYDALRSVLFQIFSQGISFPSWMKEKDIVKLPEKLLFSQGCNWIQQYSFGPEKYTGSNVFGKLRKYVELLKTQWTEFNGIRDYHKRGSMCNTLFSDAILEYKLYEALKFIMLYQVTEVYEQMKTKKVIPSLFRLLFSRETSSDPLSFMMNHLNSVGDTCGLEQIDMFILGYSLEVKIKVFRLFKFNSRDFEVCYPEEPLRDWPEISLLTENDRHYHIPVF
Method in brief: as §1

OTUB1 = OTUB1 (UniProt Q96FW1)
Method in brief: as §1

OTUD4 = biological target: T4, OTUD4 (UniProt Q01804)
T4 sequence (whole entry): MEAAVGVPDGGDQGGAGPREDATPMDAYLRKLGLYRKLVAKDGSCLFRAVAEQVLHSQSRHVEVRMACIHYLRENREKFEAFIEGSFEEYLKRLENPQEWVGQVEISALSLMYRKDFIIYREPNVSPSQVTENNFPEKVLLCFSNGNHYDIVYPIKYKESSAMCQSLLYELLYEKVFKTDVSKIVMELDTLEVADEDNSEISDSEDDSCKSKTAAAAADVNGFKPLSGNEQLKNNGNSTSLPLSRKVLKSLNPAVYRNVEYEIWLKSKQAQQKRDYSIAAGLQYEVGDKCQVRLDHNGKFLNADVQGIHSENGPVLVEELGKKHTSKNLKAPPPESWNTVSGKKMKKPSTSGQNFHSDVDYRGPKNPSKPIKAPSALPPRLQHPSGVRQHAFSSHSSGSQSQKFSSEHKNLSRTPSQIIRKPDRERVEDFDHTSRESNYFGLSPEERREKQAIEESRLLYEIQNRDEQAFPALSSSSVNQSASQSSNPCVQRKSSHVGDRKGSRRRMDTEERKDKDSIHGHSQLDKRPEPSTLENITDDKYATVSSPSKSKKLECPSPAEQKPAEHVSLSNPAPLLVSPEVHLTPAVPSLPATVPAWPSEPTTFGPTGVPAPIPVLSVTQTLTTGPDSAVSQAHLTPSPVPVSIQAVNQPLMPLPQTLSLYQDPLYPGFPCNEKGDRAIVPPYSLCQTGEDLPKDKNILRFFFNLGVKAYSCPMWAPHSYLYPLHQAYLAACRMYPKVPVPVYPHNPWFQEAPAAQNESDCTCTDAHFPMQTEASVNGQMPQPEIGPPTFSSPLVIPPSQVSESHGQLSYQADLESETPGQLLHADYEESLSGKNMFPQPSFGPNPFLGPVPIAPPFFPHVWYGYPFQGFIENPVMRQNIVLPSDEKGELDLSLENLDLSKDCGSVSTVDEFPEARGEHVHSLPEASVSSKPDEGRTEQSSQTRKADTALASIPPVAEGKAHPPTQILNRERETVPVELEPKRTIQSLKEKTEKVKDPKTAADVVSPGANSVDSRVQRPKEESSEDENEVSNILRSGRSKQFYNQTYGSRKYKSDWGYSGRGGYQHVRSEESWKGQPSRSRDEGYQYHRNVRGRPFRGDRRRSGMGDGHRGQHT
Method in brief: as §1

OTUD5 = biological target: T5, OTUD5 (UniProt Q96G74)
T5 sequence (whole entry): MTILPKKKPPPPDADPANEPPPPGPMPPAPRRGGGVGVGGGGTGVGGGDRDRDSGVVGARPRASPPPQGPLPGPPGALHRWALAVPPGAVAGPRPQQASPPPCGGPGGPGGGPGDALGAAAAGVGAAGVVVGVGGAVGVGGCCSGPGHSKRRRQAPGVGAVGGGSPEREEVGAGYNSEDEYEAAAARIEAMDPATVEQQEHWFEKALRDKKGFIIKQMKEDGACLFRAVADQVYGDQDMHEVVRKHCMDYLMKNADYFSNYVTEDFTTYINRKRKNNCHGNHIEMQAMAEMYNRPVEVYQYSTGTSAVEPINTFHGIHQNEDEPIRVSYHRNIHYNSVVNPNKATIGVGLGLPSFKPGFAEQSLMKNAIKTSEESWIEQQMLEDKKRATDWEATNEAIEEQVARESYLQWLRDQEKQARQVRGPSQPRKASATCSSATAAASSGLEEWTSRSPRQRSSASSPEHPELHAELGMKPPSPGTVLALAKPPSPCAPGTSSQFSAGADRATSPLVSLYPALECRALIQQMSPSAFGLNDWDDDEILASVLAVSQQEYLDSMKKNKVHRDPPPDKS
Method in brief: as §1

Measured: log2 ratio of Biotin-Ahx-Ub-VS probe labelling

Sequence of ATXN3 (P54252 whole entry): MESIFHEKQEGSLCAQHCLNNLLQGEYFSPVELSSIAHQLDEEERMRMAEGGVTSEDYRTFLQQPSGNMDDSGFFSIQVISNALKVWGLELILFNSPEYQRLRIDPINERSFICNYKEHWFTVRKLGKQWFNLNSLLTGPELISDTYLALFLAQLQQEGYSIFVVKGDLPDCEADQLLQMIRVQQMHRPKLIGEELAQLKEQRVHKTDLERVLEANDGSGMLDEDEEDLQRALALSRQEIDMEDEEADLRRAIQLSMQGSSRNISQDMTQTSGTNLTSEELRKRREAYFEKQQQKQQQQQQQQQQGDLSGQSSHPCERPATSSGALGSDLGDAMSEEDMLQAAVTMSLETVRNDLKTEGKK
Sequence of EIF3F (O00303 whole entry): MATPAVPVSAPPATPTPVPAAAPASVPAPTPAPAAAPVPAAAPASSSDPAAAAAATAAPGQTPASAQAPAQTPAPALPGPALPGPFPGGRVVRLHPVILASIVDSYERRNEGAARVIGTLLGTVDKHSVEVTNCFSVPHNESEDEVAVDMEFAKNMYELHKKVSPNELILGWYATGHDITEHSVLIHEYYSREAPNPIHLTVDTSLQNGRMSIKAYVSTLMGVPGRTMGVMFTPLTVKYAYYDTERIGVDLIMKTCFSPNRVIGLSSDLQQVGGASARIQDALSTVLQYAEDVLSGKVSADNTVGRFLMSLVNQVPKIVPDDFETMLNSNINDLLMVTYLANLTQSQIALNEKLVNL
Sequence of OTUB1 (Q96FW1 whole entry): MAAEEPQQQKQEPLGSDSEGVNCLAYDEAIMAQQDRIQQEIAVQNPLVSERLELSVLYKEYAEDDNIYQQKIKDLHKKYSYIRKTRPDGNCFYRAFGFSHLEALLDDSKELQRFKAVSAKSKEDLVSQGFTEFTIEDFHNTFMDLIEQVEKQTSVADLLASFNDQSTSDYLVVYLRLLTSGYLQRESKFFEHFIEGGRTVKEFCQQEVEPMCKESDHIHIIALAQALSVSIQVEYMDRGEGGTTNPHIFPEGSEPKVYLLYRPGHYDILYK
Sequence of EIF3H (O15372 whole entry): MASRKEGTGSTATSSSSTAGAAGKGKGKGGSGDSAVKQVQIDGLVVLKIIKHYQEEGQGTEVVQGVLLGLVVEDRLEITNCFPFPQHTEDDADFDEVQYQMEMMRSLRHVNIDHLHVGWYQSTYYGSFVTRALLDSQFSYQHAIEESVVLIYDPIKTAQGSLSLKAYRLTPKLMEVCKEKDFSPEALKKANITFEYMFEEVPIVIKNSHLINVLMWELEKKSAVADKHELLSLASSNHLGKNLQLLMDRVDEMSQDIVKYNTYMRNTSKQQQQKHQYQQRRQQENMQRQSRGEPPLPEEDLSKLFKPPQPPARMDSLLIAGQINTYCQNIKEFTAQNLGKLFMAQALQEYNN

O=C(CCl)Nc1cc2c(cc1Cl)OCCCO2
inactive: ALG13 0.0687 | ATXN3 -0.0939 | EIF3F -0.197 | EIF3H -0.577 | FAM105A 0.278 | OTUB1 -0.0827 | OTUD4 0.136 | OTUD5 -0.0905
active: BAP1 -3.43
